# Sfp inh: qHTS Assay for Inhibitors of Bacillus subtilis Sfp phosphopantetheinyl transferase (PPTase) | 4'-phosphopantetheinyl transferase ffp (Bacillus subtilis), Q9F4F7 | Biochemical Sfp PPTase activity, qHTS | Potency, µM, without a hit: largest response in the series, negative = inhibition, usual class: inhibitors | 310,000 compounds, 3.5% hits | AID 1490, 2009;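 also: the enzyme is Sfp with the accession as filed and its product quenches rhodamine fluorescence; potency is read from the fitted curve at half-maximal effect; 0% = enzyme reaction without inhibitor and -100% = no enzyme wells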
#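 With Hepes-Na pH 7.6 buffer containing 10 mM MgCl2, Sfp (15 nM) modified BHQ-2-YbbR (12.5 uM) using rhodamine-CoA (5 uM). Two reads 30 minutes apart at 525/598 nm yielded each well's rate.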
# Tau FP inhib: qHTS for Inhibitors of Tau Fibril Formation, Fluorescence Polarization | Microtubule-associated protein tau (Homo sapiens), P10636 | K18 P301L tau heparin fibrillization, Alexa594 FP, 6 h | Potency, µM (titrated, usually from 57.7 µM), for inactives: top-dose activity, negative = inhibition, most hits filed as inhibitors | 280,000 compounds, 0.39% hits; also: potency is read from the fitted curve at half-maximal effect; nearly all actives have a fitted effect of over 55% in size
# Target sequence (P10636 561-689 P618L limits assumed): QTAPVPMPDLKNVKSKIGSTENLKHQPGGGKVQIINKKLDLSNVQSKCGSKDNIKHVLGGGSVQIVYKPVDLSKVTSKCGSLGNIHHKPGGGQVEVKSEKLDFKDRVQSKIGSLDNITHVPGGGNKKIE
#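 Human tau K18 […] P301L fragment, 15 uM unlabeled plus 0.24 uM Alexa 594-labeled tau (final), with compound and 20 uM heparin in 100 mM sodium acetate pH 7; 6 hr at 37 C, then Alexa 594 FP read.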
# Tau ThT inhib: qHTS for Inhibitors of Tau Fibril Formation, Thioflavin T Binding; Microtubule-associated protein tau (Homo sapiens), P10636; recombinant tau K18 P301L, heparin-induced fibrillization, ThT fluorescence; Potency, µM (highest dose often 57.4 µM), without a hit: top-dose activity, negative = inhibition, actives largely listed as inhibitors; 270,000 compounds, 2.1% hits; AID 1460, 2008; also: potency is read from the fitted curve at half-maximal effect; nearly all actives have a fitted effect of over 55% in size
#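 Recombinant human tau K18 fragment […] carrying P301L, 15 uM unlabeled plus 0.24 uM Alexa 594-labeled, was fibrillized with 20 uM heparin in 100 mM sodium acetate pH 7 for 6 hr at 37 C; 30 uM ThT fluorescence read after 1 hr.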
# Tau fluor counter: Counterscreen qHTS for Inhibitors of Tau Fibril Formation, Fluorescence Polarization. tau K18 P301L Alexa594 fluorescence, heparin fibrillization. Potency, µM (titrated, usually from 57.7 µM), without a hit: at the highest dose activity change, negative = decrease. 280,000 compounds, 0.93% hits; also: potency is read from the fitted curve at half-maximal effect; nearly all actives have a fitted effect of over 55% in size
#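 Human tau K18 P301L (15 uM unlabeled, 0.24 uM Alexa 594-labeled) in 100 mM sodium acetate pH 7 with 20 uM heparin, 6 hr at 37 C. ThT 30 uM added, 1 hr ambient; Alexa 594 FP and total fluorescence read at 555/632 nm.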
# G9a inh: qHTS Assay for Inhibitors of Histone Lysine Methyltransferase G9a; G9a H3K9 monomethylation, AlphaScreen, 2 h; 350,000 compounds, 8.8% hits; Histone-lysine N-methyltransferase EHMT2 (Homo sapiens), Q96KQ7; AID 504332, 2011; Potency, µM (titrated, usually from 102 µM), for inactives: at the top dose activity, negative = inhibition, most hits filed as inhibitors; also: potency is read from the fitted curve at half-maximal effect; nearly all actives have a fitted effect of over 75% in size
# Target sequence (Q96KQ7 913-1193 limits assumed): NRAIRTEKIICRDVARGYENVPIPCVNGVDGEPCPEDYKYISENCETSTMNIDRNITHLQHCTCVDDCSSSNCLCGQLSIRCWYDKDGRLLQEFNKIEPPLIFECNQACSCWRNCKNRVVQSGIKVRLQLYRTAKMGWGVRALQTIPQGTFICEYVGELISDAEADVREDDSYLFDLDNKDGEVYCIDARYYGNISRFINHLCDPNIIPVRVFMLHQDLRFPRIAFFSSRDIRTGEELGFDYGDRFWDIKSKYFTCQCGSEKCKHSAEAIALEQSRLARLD
#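 Methyltransferase reactions run at room temperature for 2 h (20 nM enzyme, 500 nM biotin-H3K9 peptide, 20 uM SAM) after a 15 min compound preincubation; product detected by AlphaScreen beads and anti-H3K9me1 antibody.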
# FBPA coupling cs: qHTS Assay for Inhibitors of Fructose-1,6-bisphosphate Aldolase from Giardia Lamblia: Coupling assay counterscreen. coupling enzyme system counterscreen, AmpLite Red fluorescence. activity change, negative = inhibition, % at 58.2 µM, hits read low. 290,000 compounds, 0.67% hits; in the data active = activity change below about -30%
#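 Activity here indicates interference with the coupling reaction, not aldolase inhibition. Compounds at 57.5 uM final met coupling enzymes for 10 min at RT; substrate and AmpLite Red detection followed, with a 525/598 nm fluorescence read after 20 min.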
# * hit, by the source's call; ? = inconclusive; . = no result given; [ ] = another dose, or the depositor's remark. Rows were chosen to be rich in hits. Some 11% of all compounds tested hit in one or more screens of this group. Unless noted, calls follow the shape of the dose curve; as a rule, active = well fitted curve in the direction sought with a large enough effect; inconclusive = small, poorly fitted or top-dose-only effect, or another doubt; inactive = no such curve, though single readings can be large; an effect the other way counts as inactive or inconclusive. Unless noted, % is scaled to controls: 0 for no effect and ±100 for the full control effect.
SMILES,Sfp inh,Tau FP inhib,Tau ThT inhib,Tau fluor counter,G9a inh,FBPA coupling cs
c1ccc2c(c1)ncn2CCCCOc1ccc2c(c1)CCC2,31.6µM*,1.3%,?,-15.6%,8.91µM*,-15.2
Cc1cc(N=Cc2c(O)ccc3ccccc23)no1,-13.0%,?,22.4µM*,?,1.12µM*,-42.8*
CCc1ccc(NC(=O)C(C)OC(=O)c2cc(=O)[nH]c3ccc(S(=O)(=O)Nc4ccc(F)cc4)cc23)cc1 (stereo not given),16.8%,0.7%,-8.9%,-2.1%,29.7%[12.7 µM],3.8
O=C(Nc1c(C(=O)Nc2cccc(F)c2)oc2ccccc12)c1cc2ccccc2o1,.,?,15.5%,-19.4%,23.8%[59 µM],.
O=C(CCNS(=O)(=O)c1ccc2c(c1)CCCC(=O)N2)NCc1ccccc1Cl,.,-9.3%,0.1%,-4.5%,-2.0%[59 µM],.
O=C(Nc1ccc2c(c1)nc1n2CCN(Cc2ccccc2)C1)NC1CCCCC1,-0.9%,5.2%,?,?,22.4µM*,-36.6*
CCCC1Cc2c(sc3ncnc(N)c23)CO1 (stereo not given),-6.8%,-0.7%,?,-15.0%,44.7µM*,-2.7
CCOC(=O)/C(=N\Nc1ccccc1Cl)N1CC(C)OC(C)C1 (stereo not given),-19.6%,-3.3%,-8.9%,-13.5%,1.4%[59 µM],-0.3
CN(C(=O)COC(=O)C1COc2ccccc2O1)c1c(N)n(Cc2ccccc2)c(=O)[nH]c1=O (stereo not given),.,.,.,.,44.7µM*,.
Nc1ccc(-n2nnnc2CN2CCOCC2)cc1,11.9%,2.6%,-3.0%,-3.2%,26.2%[59 µM],4.0
COc1cccc2c1C(=O)c1c(O)c3c(c(O)c1C2=O)C[C@@](O)(C(=O)CO)C[C@@H]3O[C@H]1C[C@H](N)[C@H](O)[C@H](C)O1,?,25.1µM*,3.16µM*,-6.0%,22.4µM*,-40.1*
CCOC(=O)c1noc2ncn(CC(=O)Nc3ccc(C)c(F)c3)c(=O)c12,.,-7.5%,-1.4%,-8.3%,-1.4%[59 µM],.
CN(C)c1ccc(CNC(=O)CCn2c(=O)c3cccn3c3ccc(F)cc32)cc1,.,-15.6%,2.4%,8.4%,-1.3%[59 µM],.
O=C(N/N=C/c1ccc2ncccc2c1)c1ccco1,-1.7%,?,?,-8.8%,14.1µM*,-1.8
CN(C)/C=C/C(=O)c1ncc(C(F)(F)F)cc1Cl,1.1%,0.9%,0.2%,7.3%,?,0.3
COc1ccc(-c2nnc(SCC(=O)Nc3cccc(C(F)(F)F)c3)nc2-c2ccc(OC)cc2)cc1,.,?,?,-22.4%,41.2%[59 µM],.
Cc1ccc(C)c(-n2c(CCC(=O)O)ccc2-c2ccc(Cl)cc2)c1,.,-3.7%,-16.8%,-5.8%,12.6µM*,.
COc1ccc(N(Cc2ccccc2)N=O)cc1,17.7%,.,.,.,39.8µM*,-0.7
Brc1c(CSc2nncn2-c2ccccc2)nc2sccn12,-3.5%,1.6%,14.4%,13.0%,42.6%[59 µM],1.5
CCC(Cc1ccccc1)NC(=O)CN(C)S(=O)(=O)c1ccc2c(c1)c(=O)n(C)c(=O)n2C (stereo not given),14.5%,1.4%,-5.9%,-10.6%,44.7µM*,2.0
O=C(NCCc1ccccc1)c1ccc(-c2ccccc2Cl)o1,6.2%,-3.1%,?,-25.2%,44.7µM*,-1.6
COC(=O)c1cc2oc3ccccc3c2n1Cc1ccccn1,39.8µM*,2.0%,-23.3%,-15.3%,-33.8%,-7.2
O=C(NCc1ccccc1)c1ccc(Br)o1,-5.2%,2.6%,-1.2%,0.3%,-17.6%,-0.6
CCc1nn2cc(C(=O)c3cc(C)ccc3O)cnc2c1-c1ccc(F)cc1,-0.5%,-2.3%,-13.3%,-21.0%,44.7µM*,-1.7
